In PubChem BioAssay (NCI):
This is part of a sample that, as a whole, favours compounds with a hit. Of some 83,000 tested, about 20% had one in any assay.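 48-hour exposure, single concentration, 96-well plates; percent growth endpoint where 0 means no net growth. Active: below 10.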 A number with no mark means an inactive call. The source made the active and inactive calls.

Tests used:
Experiment in all cases: NCI-60 one-dose screen, 48 h (100 = growth as untreated, 0 = no growth, -100 = all killed)
Conditions in all cases: 10 µM unless noted
HCT-15 colon = test system: HCT-15 colon
HT29 colon = test system: HT29 colon
SNB-75 CNS = test system: SNB-75 CNS
SNB-19 CNS = test system: SNB-19 CNS
U251 CNS = test system: U251 CNS
PC-3 prostate = test system: PC-3 prostate
SK-MEL-5 melanoma = test system: SK-MEL-5 melanoma
UACC-62 melanoma = test system: UACC-62 melanoma
LOX IMVI melanoma = test system: LOX IMVI melanoma
SK-MEL-28 melanoma = test system: SK-MEL-28 melanoma

Compound	growth (HCT-15 colon)	growth (HT29 colon)	growth (SNB-75 CNS)	growth (SNB-19 CNS)	growth (U251 CNS)	growth (PC-3 prostate)	growth (SK-MEL-5 melanoma)	growth (UACC-62 melanoma)	growth (LOX IMVI melanoma)	growth (SK-MEL-28 melanoma)
Cc1ccccc1N1CCN(C(=S)c2ccccc2)CC1	98.8%	96.2%	84.7%	98.8%	93.4%	101%	96.8%	82.9%	92.3%	109%
C[C@@H]1CN(c2cnc(C(=O)Nc3cc(F)cc4cccnc34)cn2)C[C@H](C)N1	35.7%	35.5%	69%	92.4%	76.6%	21.2%	102%	94.3%	72.7%	94%
COc1cc2c(c(OC)c1OC)CCC(c1cccc(C(=O)Nc3ccc(Br)cc3)c1)O2 (stereo not given)	61%	65.7%	61.8%	65.8%	75.5%	39.4%	55%	53%	65.2%	76.9%
CN(C)c1ccc(/C=C2\C=C(c3nc4ccccc4s3)OC2=O)cc1	102%	98.2%	87.2%	95.3%	98.4%	78.5%	96.4%	75.4%	91%	106%
Nc1c(Cl)cc(/C=C2\C=Cc3ccccc32)cc1Cl	100%	97.6%	86.1%	114%	108%	90.6%	105%	106%	89.7%	114%
CC(=O)Nc1sc2c(c1-c1nc3ccccc3s1)CNC2	11.3%	15.7%	29.5%	26.8%	27.3%	21.7%	17.4%	20.1%	3.64% (active)	34.2%
Cc1nn(-c2ccc([N+](=O)[O-])cc2)c2ncnc(N/N=C/c3ccccc3O)c12	26.2%	30.1%	37.9%	18%	11.4%	27%	-42% (active)	-11.3% (active)	6.25% (active)	22%
O=C(C1=Cc2cc3ccccc3n2Cc2cnnn21)c1ccc(F)cc1	95.8%	112%	86.2%	94.1%	98.2%	92.3%	96%	90.9%	98.8%	105%
O=C(c1c[nH]c2ccccc12)c1n[nH]c(=S)n1-c1ccc([N+](=O)[O-])cc1	64.7%	98.6%	95.4%	116%	105%	83.9%	88.3%	93.1%	100%	107%
Cc1nc2sc(C(=O)Nc3cccc(Cl)c3C)c(N)c2cc1C(=O)/C=C/c1ccccc1	-66.4% (active)	-58.6% (active)	12.6%	-41.8% (active)	-73.6% (active)	0.225% (active)	-10.8% (active)	2.03% (active)	-75.8% (active)	27.3%
C#Cc1cccc(Nc2ncnc3cc(NC(=O)CCl)ccc23)c1	-67.7% (active)	-65.5% (active)	-97.2% (active)	-70.8% (active)	-88.1% (active)	-64.9% (active)	-93.9% (active)	-68.6% (active)	-62.7% (active)	-45.1% (active)
O=C1/C(=C/c2c[nH]c(=O)[nH]c2=O)SC(=S)N1Cc1ccccc1	104%	101%	80.1%	95.2%	97.7%	98.9%	100%	91.5%	99.8%	103%
Cc1ccc(C2CC(c3cccc(Nc4ccncc4)c3)=Nc3c(N)nc(N)nc3N2)cc1 (stereo not given)	40.4%	21.7%	70%	70.5%	42.4%	43.8%	65.3%	78.4%	25.7%	93.2%
COC(=O)/C=C1/SC(=NCc2ccccc2)N(CCc2c[nH]c3ccccc23)C1=O	58.5%	68.1%	104%	87.2%	78.5%	72.9%	87.6%	71.7%	70.6%	86.5%
Nc1c(C(=O)Nc2cccc3ncccc23)sc2nc3c(cc12)CN(Cc1ccccc1)CC3	74.2%	81.7%	84.2%	82.3%	88%	77%	19.2%	53.5%	88.6%	81.7%
C1CCC(N2CN3c4nonc4N4CN(C5CCCCC5)CN5c6nonc6N(C2)C3C45)CC1 (stereo not given)	84.5%	105%	88.7%	102%	93.3%	87.9%	93.5%	88.7%	98.9%	101%
C=C[C@@]1(C)CC(=O)[C@@H](C(C)(C)c2cn(C)c3ccc(Br)cc23)C[C@@H]1O[Si](C)(C)C(C)(C)C	102%	103%	102%	98.9%	97.4%	84.1%	104%	93.7%	90.4%	100%
O=c1cc(-c2ccccc2)nc(SCc2nc3cc(Cl)c(Cl)cc3[nH]2)[nH]1	98%	96.4%	86%	109%	99.9%	103%	105%	105%	98%	111%
Cc1ncc(C(=O)Nc2ccc(CN3CCN(C)CC3)c(C(F)(F)F)c2)cc1C#Cc1cnc(N)c2ccc(C#N)cc12	-77.4% (active)	-6.14% (active)	-11.5% (active)	52%	19.9%	11.7%	-79.7% (active)	-8.26% (active)	-90% (active)	-55.9% (active)
N=C(N)c1ccc(-c2ccc(-c3cc(Cl)cc(Cl)c3)s2)s1	-84.8% (active)	-80.1% (active)	3.24% (active)	-61.9% (active)	-86.5% (active)	35.6%	86.6%	-74% (active)	-82.4% (active)	33.7%
CN(C)CCC(=O)C1CC1	106%	99.3%	102%	96%	102%	99.2%	106%	99.2%	99%	107%
Cc1c(C(C)(C)O)cn2ncnc(Oc3ccc(NC(=O)Nc4ccc(Cl)c(C(F)(F)F)c4)c(F)c3)c12	55.5%	61.1%	36.5%	53.2%	47%	39.2%	61.4%	72%	59.7%	71.3%
O=S(=O)(NCCNc1nccc(-c2c(-c3ccc(F)c(O)c3)nc3sccn23)n1)c1ccc(Cl)cc1	27%	17.5%	50.2%	46.1%	41.6%	17%	-18.5% (active)	-1.12% (active)	29.6%	47.6%
CN1C(=O)/C(=C/c2ccc(C(=O)Nc3ncc(Cc4cccc(C(F)(F)F)c4)s3)cc2)SC1=S	36.3%	55.4%	64.1%	61.5%	67.8%	53.5%	7.19% (active)	11.3%	35%	46.4%
O=C(NC1CCC(Br)CC1)C1CCCC(S(=O)(=O)NC2CCCCC2)C1 (stereo not given)	18.8% [25 µM]	28.7% [25 µM]	27.4% [25 µM]	26.8% [25 µM]	18.5% [25 µM]	4.26% [25 µM] (active)	-68% [25 µM] (active)	9.41% [25 µM] (active)	15.8% [25 µM]	24.7% [25 µM]
CC1(C)CC[C@]23CC[C@]4(C)[C@H](CC[C@@H]5[C@@]6(C)C/C(=C/O)C(=O)C(C)(C)[C@@H]6CC[C@]54C)[C@H]2[C@H]1OC3	110%	100%	104%	98%	105%	86.1%	101%	93%	90.8%	107%
